Records with an inconclusive call do not appear. Where a call stands in place of a potency, no number is given. Calls of active or inactive are those of the source. Calls follow the shape of the dose curve; as a rule, active = well fitted cell-killing curve with a large enough effect in the repeat runs; inconclusive = weak or mixed curves; inactive = flat fitted curve, though single readings scatter.
Test: qHTS assay to identify small molecule antagonists of the estrogen related receptor (ERR) signaling pathway - cell viability counter screen (AID 1224818)
Settings: ERR reporter cell line viability counter screen; series mostly up to 46.1 µM
Summary of the method: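 Cytotoxicity counter screen: fluorescence from CellTiter-Fluor, added after 17.5 h compound exposure at 37 C and read 30 min later. ERR cell line seeded at 2,000 cells/well, preincubated 6 h before dosing.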

SMILES | Potency
Nc1nc(Cl)nc2c1ncn2[C@@H]1O[C@H](CO)C(O)[C@H]1O (stereo partly drawn) | inactive
CC(C)Cn1c(=O)n(C)c(=O)c2[nH]cnc21 | inactive
Nc1nc(OCc2ccccc2)c2[nH]cnc2n1 | inactive
O=c1onc2cnc3ccccc3n12 | inactive
O=C(O)C1=CCNCC1 | inactive
CC(C)[C@@H]1CC[C@@H](C)C[C@@H]1P(=O)(c1ccccc1)c1ccccc1 | inactive
O=C(O)c1ccccc1Nc1ccccc1 | inactive
COc1cc(SC)ccc1C(=O)N1CCC(Cc2ccccc2)CC1 | inactive
NC1(C(=O)O)CC1 | inactive
Nc1ncnc2c1ncn2C1CCCO1 (stereo not drawn) | inactive
O=C(O)CCc1ccc(NCc2cccc(Oc3ccccc3)c2)cc1 | inactive
O=C(O)CNC(=O)C(CS)Cc1ccccc1 (stereo not drawn) | inactive
COc1cc2c(CCNC(C)=O)c[nH]c2cc1O | inactive
CC(/C=C/c1cccc(Oc2ccc(F)cc2)c1)N(O)C(N)=O (stereo not drawn) | inactive
CCC(=O)N1CCN(C(=O)c2ccccc2)CC1 | inactive
NCC1OC(OC2C(O)[C@@H](OC3C(O)C(N)CC(N)C3OC3OC(CO)C(O)C(O)C3N)O[C@@H]2CO)C(N)C(O)C1O (stereo partly drawn) | inactive
COc1cc(/C=C(\C#N)C(=O)c2ccc(O)c(O)c2)cc(I)c1O | inactive
CC(=O)/C(C)=N/O | inactive

— PubChem BioAssay (Tox21)
